Laboratory results from the supplement of paper PMC6555819.

test system: VDR:RXRa (NR concentration 270 nM, RXRa partner concentration 90 nM); assay: PBM binding z-score (relative to random genomic background probes); higher = stronger binding; sequences stand for … in GC…GCGATTGACAGCGTAGAATGAAGG
Method: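 Protein-binding microarray (Agilent 4x180K custom design, double-stranded 60-nt probes: 5' GC cap, 34-nt variable region, 24-nt constant primer region; full probe sequence given). Purified or IVT nuclear receptor:RXRα heterodimers (3:1 NR:RXRα, mostly 270:90 nM) or homodimers were incubated for 1 h in PBS with 2% milk and no ligand, then detected with Alexa488 antibodies. Fluorescence from o1-orientation probes (~5 replicates averaged) was converted to z-scores against 500 random hg19 background probes. Variable regions are seed direct-repeat (DR0–DR5) sites, all their single-nucleotide variants and half-site ablations.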

Sequence | PBM binding z-score
GCTAGTTGGTCAGTAAAAGGTCACATACCGGTCG | 3.89
AACTCTAGGTAACCAAGTTCAGTGAATGCCGAAC | 3.64
TCATATAGATAAAAGGTGAAAGTCGGTGTGGTAA | 1.35
GGAACGATGGCATTCGAGTTGATAGCATGGCGAT | -0.32
TCTCGGAGGACACGGAAGGTCAGAGCTCGACATC | 1.97
AGCACGAGGGCAATGAGTTGATAGCACGGGTGGC | 5.06
TAGCCTAGGTCATGCGGGGCAGTATAGTGTCGGC | 4.22
ATCTCTAGGTAAGAATCAGTTCAGTGAAGAACGC | 0.845
CAAACTAGGTCACAGAGGCCAAAGTCCGTGCGTA | 6.5
ACTAGCAGGCCAAGTTTGGGTCACTCACACAAAG | 0.806
TCTATTAGTTGAAGGCCAACCGACGAGTCCGTTT | 1.02
TCTCGGAGGACACGAAGGACAGAGCTTTCCAGAG | -0.0596
CATACAGGGTCAGCTAGGCCAGAGAAGGGACGGC | 3.84
GTACCACGGTGAATAGGTCGTTGATGAGTAGGCG | -0.0883
TTGCCAAGGTGAAGGTCGTTGATCCCTCTGTAGA | 1.08
GCTAGTTGGTCAGTAAAAGGTCACAGACCGGTCG | 3.94
TCTATTAGTAGATTAGGGCAACCGAAACAGCGGA | 0.247
ACTATTAGTTGAGACGAGGGCATCCGATAGGTTG | 0.918
TAGCCTAGGTCATGCGGGCCAGTATCGTGTCGGC | 2.81
ATATCTAGGTAACAAGTTCAGTGAAAGAGAGGAC | 2.31

Sequence | PBM binding z-score
GGAACGAGGGCAAGTTGATAGAAGAGTTTGATGG | 0.975
ACTAGCAGGCCAAGGGTCAATCAAGATTAGTCCG | 2.66
ATCGAAAGGTCGAAGTTGAGTATACCCACCCGAA | 3.08
GATACAGGGTCAGCCAGAGGCCAGAGTATGGAAA | 3.64
ACTAGCAGGCCAAGTTTGGGTCACTTAAACAAAG | 0.715
CCTACTGGGCCGAAAAGGTCATTGATGCCGATAA | 4.48
TCTTCTAGGTCAGTTGGTCAGCTAACGAGCTGCC | 1.3
TGATATAGGTAAACAGGTGAAAGTCCGTAAGTTA | 0.405
TCATATAGGTAAACAGGTTAAAGTCCGTAAGTTA | 1.88
CCGACTGGGACATAAGGTTACCATAAGCCAGCCC | 0.181
ACAGACAGGTGAGTGAAGGTAACTCGGCTGGACG | -0.336
GCTATTAGTTGACAGGGCAACCGAATGATTCTCG | -0.414
CCGACTCGGGCAAAGGTTACCATACTCAGTACGA | 1.33
TAGCCTAGGTCATTCAGGAGCCAGTATAGAAAGC | 2.21
GTACCAAGGTGAATAGGGCGTTGATGAGTAGGCG | -0.176
TCTATTAGTTGACTAGGGCAACCGAAACAGCGGA | 0.704
CAAACTAGGTCACGAAAGTTCAAAGTCGAATGAC | 7.01
ACTAGCAGGCCAAGTTTGGGTCGCTCAAACAAAG | -0.328
AGAATGAGGTGATTAAGATCAGGGAATTGCGGTC | 0.0675
CGTCAAAGTTCAACTAAGGTAACGCAAAGCACGC | 4.64
